Source: PubChem
This is a sample that favours compounds with a hit; in the whole collection about 2% have one here.
ABHD5 PLIN5 PPI: ABHD5-PLIN5 interaction inhibitors, primary screen, cell lysate, split luciferase complementation, luminescence. Perilipin-5 (Homo sapiens) + 1-acylglycerol-3-phosphate O-acyltransferase ABHD5 (Homo …. Split G. princeps luciferase complementation, 4 h. inhibition, % at 4 µM. actives 0.78% (n = 360,000). AID 602281, 2012;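 active = inhibition above the mean inhibition across every tested compound plus 3 SD, cut at about 22% in these data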;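 note: 0% = DMSO only wells and the 100% control is not disclosed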
TLR4 MyD88 comp: inhibitors of TLR4-MyD88 association in cells, primary screen, cell-based, HeLa CL3-4, BLA complementation, FRET ratio. Toll-like receptor 4 (Homo sapiens) + Myeloid differentiation primary response protein …. HeLa CL3-4 TLR4/MyD88 BLA complementation. inhibition, % at 8.4 µM. actives 0.18% (n = 200,000). AID 861, 2007; in the data active = inhibition above about 25%;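 note: 0% = vehicle and 100% = reference inhibitor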
TLR9-MyD88 inh: inhibitors of TLR9-MyD88 association in cells, primary screen, cell-based, CHO, BLA complementation, fluorescence; Toll-like receptor 9 (Homo sapiens) + Myeloid differentiation primary response protein …; CCF4 FRET ratio; inhibition, % at 4.98 µM; actives 0.21% (n = 340,000);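 active = inhibition above the mean over all tested compounds plus 3 SD, cut at about 21% in these data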;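 note: 0% = DMSO only wells and 100% = clavulanate BLA inhibitor control wells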
Beta2AR agonist: beta2AR agonists driving receptor internalization, primary screen, cell-based, FAP fluorogen, flow cytometry | response, % (no concentration beside the values) | Beta-2 adrenergic receptor (Homo sapiens), P07550 | Am2.2-beta2AR cells | actives 0.43% (n = 340,000);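 active = response above a set limit, near 3 SD of response in nonfluorescent compounds, cut at about 42% in these data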
NOD2 RIPK2 PPI: NOD2-RIPK2 binding disruptors in cells, primary screen, fluorescence, CHO cells, BLA complementation; actives 0.38% (n = 360,000); CCF4 ratio; Receptor-interacting serine/threonine-protein kinase 2 (Homo sapiens), O43353; inhibition, % at 4.98 µM; in the data active = inhibition above about 21%;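 note: 0% = vehicle only and 100% = reference blocker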
Granule exo inh: LAMP-1 surface exposure blockers, TALL-104 cells – cell-based, flow cytometry, MLPCN library, primary screen; AID 651702, 2012; TALL-104 LAMP-1 surface exposure; cells stimulated with thapsigargin and PMA; inhibition, % at 10 µM; actives 0.66% (n = 360,000);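 active = inhibition above about 55%, limit read from the data; inconclusive = no clear call, values can overlap the other calls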
Granule exo CP1: inhibitors of lytic granule exocytosis, confirmation, TALL-104 cells, flow cytometry, Cherry Pick01 | shares compounds with Granule exo inh | LAMP-1 externalization; stimulated with PMA plus thapsigargin | inhibition, % at 10 µM | actives 11% (n = 1,500) | AID 651954, 2012; in the data active = inhibition above about 60%;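 note: 0% = stimulated vehicle wells and 100% = unstimulated wells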
An asterisk follows results filed as active; ? = inconclusive; nt = no result given.

SMILES	ABHD5 PLIN5 PPI	TLR4 MyD88 comp	TLR9-MyD88 inh	Beta2AR agonist	NOD2 RIPK2 PPI	Granule exo inh	Granule exo CP1
O=C(O)CSc1cc(NS(=O)(=O)c2cccc([N+](=O)[O-])c2)c2ccccc2c1O	-8	nt	7	7	2	75*	-1
COc1ccc(S(=O)(=O)N2CCCCC2)cc1NC(=O)C1CC1(Cl)Cl (configuration not stated)	-1	nt	4	nt	0	-7	nt
CC(C)Nc1nc(NCCOc2ccccc2Cl)c2sc(-c3ccccc3)cc2n1	5	nt	nt	nt	-3	58*	37
CCOC(=O)C1(CCOc2ccccc2)CCN(Cc2ccc(OCC)c(CO)c2)CC1	3	nt	8	-10	4	81*	-12
CCOC(=O)N1CCN(C(=O)C[C@@H]2C[C@@]3(C(=O)OC)CC(C)(C)CC=C3N(Cc3ccc4c(c3)OCO4)C2=O)CC1	3	nt	nt	nt	3	5	nt
CCCCn1c(NS(=O)(=O)c2ccc(C)cc2)c(S(=O)(=O)c2ccccc2)c2nc3ccccc3nc21	-6	-6	9	23	-6	68*	0
COc1ccc(CNCCCn2cnc3c(SC)ncnc32)cc1	0	nt	-6	nt	-7	-1	nt
C[C@H](c1ccccc1)N1C[C@H](COCc2ccccc2)Oc2cc(N3CC[C@H](N(C)C)C3)ccc2S1(=O)=O	5	nt	nt	nt	1	68*	29
COc1cc2c(cc1OC)CN(c1ccc([N+](=O)[O-])cc1C#N)CC2	13	1	11	-8	-1	77*	-3
CC1(C(=O)NCc2ccccc2)CSCC(=O)N1Cc1ccco1 (configuration not stated)	12	nt	nt	nt	-19	-4	nt
Cc1cccc(N2CCN(C3CCCCC3NS(=O)(=O)c3ccccc3)CC2C)c1 (configuration not stated)	1	nt	2	9	-14	1	nt
COC(=O)[C@]12CCCCC=C1N(Cc1ccc(Cl)cc1Cl)C(=O)[C@H](CC(=O)N1CCN(C(=O)c3ccco3)CC1)C2	-3	nt	nt	nt	0	-9	nt
COc1ccc(NC(=O)/C(C#N)=C\C=C\c2ccco2)cc1	7	-1	10	-6	-14	2	nt
COc1ccc(SCC(O)Cn2c3ccccc3c3ccccc32)c(OC)c1 (configuration not stated)	1	nt	nt	nt	6	-6	nt
CCC(C)Sc1ccc(-c2nc3cc(C)ccn3c2NC2CCCCC2)cc1 (configuration not stated)	-13	nt	1	29	5	-3	nt
Cc1ccn2c(Nc3ccc4c(c3)OCO4)c(-c3ccccn3)nc2c1	-10	3	-2	-1	-6	-5	nt
Cn1c(Cl)c(C(=O)Nc2ccc(Cl)cc2)c2ccccc21	-3	7	1	-1	4	69*	-1
CC(C)CCNC(=O)C1CCN(Cc2cccc(OCc3ccccc3)c2)CC1	2	nt	-11	5	10	69*	-10
CC(C)Oc1cccc(NC(=O)C2(C)CCCN2C(=O)C(C)C)c1 (configuration not stated)	6	nt	nt	nt	5	1	nt
CCC(C)Sc1ccc(-c2nc3ccccn3c2NCc2ccccc2)cc1OC (configuration not stated)	5	nt	0	35	2	-2	nt
O=C1C=C(OCCCl)CC(c2cccc(Cl)c2)O1 (configuration not stated)	3	nt	nt	nt	-12	-8	nt
COc1ccc(C(=O)c2coc3ccc(O)c(CN(C)C)c23)cc1	-11	-6	-11	-1	-7	-4	nt
O=C(Cc1ccc(Cl)cc1)Nc1ccc(CN2CCCCC2)cc1	8	nt	0	-6	2	56*	-4
O=[N+]([O-])c1cc(CS(=O)(=O)Oc2ccc(Cl)cc2)c(O)c([N+](=O)[O-])c1	1	nt	1	-2	7	16	nt
CCC(C)(C)NC(=O)C(c1ccc(OC)cc1)N(Cc1ccc(OC)cc1)C(=O)CCC(=O)Nc1cc(C)on1 (configuration not stated)	0	nt	4	0	-8	18	nt
SMILES	ABHD5 PLIN5 PPI	TLR4 MyD88 comp	TLR9-MyD88 inh	Beta2AR agonist	NOD2 RIPK2 PPI	Granule exo inh	Granule exo CP1
CC(=O)Nc1ccc(N/C=C(\C=O)c2nc3ccccc3o2)cc1	0	4	-15	-11	-1	-1	nt
O=C(CCN1C(=O)CC1c1ccco1)N1CCOCC1 (configuration not stated)	0	nt	nt	nt	0	-2	nt
CCCCC(C(=O)NC1CCCC1)N(C(=O)c1snc(C(N)=O)c1N)c1ccc(F)cc1 (configuration not stated)	2	nt	-3	-5	4	-2	nt
CN(C)CCCNC(=S)NCC(c1ccc(Cl)cc1Cl)c1c[nH]c2ccccc12 (configuration not stated)	15	nt	-1	47*	3	92*	77*
CCN(CC)CCn1c(=N)n(CC(=O)c2ccc(Br)s2)c2ccccc21	10	nt	nt	23	5	79*	0
COc1ccc(/C=C/C(=O)N2CCCc3ccccc32)c(OC)c1	-1	nt	-7	-1	1	72*	-11
Cc1cccn2c(=O)c3cc(C(=O)NC4CCCCC4)c(=N)n(Cc4ccc(F)cc4)c3nc12	-6	nt	-13	78*	-11	70*	40
CCCCCc1c(-c2cccc(F)c2)ncn1CCc1ccccc1OC	-3	nt	nt	nt	2	56*	68*
COc1cc2c(cc1NC(=O)CSc1nnc(COc3ccc(Cl)cc3)n1C)oc1ccccc12	-5	16	2	1	3	60*	22
Cc1ccc(OCc2ccc(-c3ccccc3)cc2)c([N+](=O)[O-])n1	1	nt	6	14	-14	88*	-3
Cc1ccc2ccccc2c1C(O)c1ncc(-c2ccccc2F)[nH]1 (configuration not stated)	-8	nt	nt	nt	-5	1	nt
Cc1ccsc1CN(C)C(=O)c1ccc(Oc2ccccc2)cc1	8	nt	-14	-16	4	113*	-14
O=C(CCS(=O)(=O)c1ccccc1)N1CCCc2ccccc21	-2	nt	-1	-5	-2	74*	9
COc1ccc(NC(=O)c2cc(C3CCCCN3S(=O)(=O)c3cccs3)on2)c(C)c1 (configuration not stated)	0	nt	nt	nt	7	-4	nt
CCOc1ccccc1N(CC(=O)NC1CCCCC1)S(=O)(=O)c1ccccc1	2	nt	-3	5	3	70*	-15
